# Test results from PubChem BioAssay (NCATS).
# Records with an inconclusive call do not appear. Active and inactive are the calls of the source. Calls come from the whole dose curve; as a rule, active = well fitted cell-killing curve with a large enough effect; inconclusive = small, poorly fitted or top-dose-only effect; inactive = flat fitted curve, though single readings scatter.
# Experiment: qHTS of pediatric cancer cell lines to identify multiple opportunities for drug repurposing: Confirmatory screen for A673 cells (AID 1347110);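 note: cells exposed to compound for 48 h before the viability read; nearly all actives have a fitted effect of over 65% in size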
# Details: A673 Ewing sarcoma cell viability; series mostly up to 45.9 µM; activity change, negative = cytotoxicity: at the top concentration
# Excerpt: Drug repurposing or repositioning has been offered as a strategy for drug development in oncology programs. This approach has special potential for childhood cancers and other rare or orphan diseases, where the expected return on new drug development has been a disincentive to pharmaceuticals.
# In this project we exploit the poly-pharmacology of drugs to discover new indications via phenotypic screening of a panel of 19 well-characterized cell lines derived from solid tumors seen in children and adolescents. The goal is to identify approved drugs with previously unrecognized anticancer properties that has the potential to reveal new mechanisms and biological processes involved in carcinogenesis or drug resistance. We employed a titration-based paradigm (quantitative high-throughput screening or qHTS), where all compounds were tested at multiple concentrations for their effect on cell viability. Concentration-response curves (CRCs) were derived directly from the primary screen, and both potency and efficacy values were used to identify compounds with robust bioactivity profiles. We screened the NIH Chemical Genomics Center (NCGC) Pharmaceutical Collection (NPC) and Mechanism Interrogation Plate (MIPE) small molecule collections of approved and investigational compounds against these cell lines; and measured metabolically active cells after 48 hours of compound treatment as a proxy for cell viability.
# Assay Submitter: Nathalia J. Martinez, National Center for Advancing Translational Sciences, National Institutes of Health, Rockville, MD, USA; email: natalia.martinez@nih.gov.
# [1] Shen, M et al. Quantitative high-throughput phenotypic screening of pediatric cancer cell lines identifies multiple opportunities for drug repurposing. Oncotarget 2017 Dec 19;9(4):4758-4772. PMID 29435139.
# The cells were obtained from University of North Carolina (UNC), Pediatric Preclinical Testing Program (PPT), and Coriell Institute (CI).
# qHTS cell viability assay:
# Cells were assayed in growth media at a density of 500-1,000 cells/well. Five microliters of cells were dispensed into 1,536-well, white, solid-bottom, TC-treated plates (Greiner Bio One) using a multidrop dispenser and incubated at 37 degrees C, 5% CO2, under a humidified atmosphere for 5 hours. Twenty-three nanoliters of compounds and controls (neutral control DMSO or positive control bortezomib at final concentration of 2.3 uM) were subsequently transferred by Kalypsys pintool. For primary screens, the MIPE collection was tested at 11-point dilutions (final concentrations range from 0.78 nM to 46 µM) and the NPC collection at 8-point dilutions (final concentrations range from 0.59 nM to 46 µM). Compounds tested in follow-up screens were assayed at 11-point dilutions. Cells were incubated for 48 hours, followed by addition of 3 uL of CellTiter-Glo (Promega). After a 15min incubation at room temperature, samples were analyzed for luminescence intensity using a ViewLux High-throughput CCD imager equipped with clear filters.
# Potency is the fitted concentration of half-maximal effect.
Compound,"activity change, negative = cytotoxicity",Potency,outcome
Cc1c(Cn2c(C)nc3c(C(=O)O)cc(N4CCOCC4)cc32)cccc1C(F)(F)F,-16.1% (inactive),–,–
Cc1cnc(Nc2ccc(F)cc2Cl)nc1-c1c[nH]c(C(=O)N[C@H](CO)c2cccc(Cl)c2)c1,–,0.827 µM (active),–
Cn1c2ccccc2c2c3c(c4c5ccccc5n(CCC#N)c4c21)CNC3=O,–,4.65 µM (active),–
COc1c(OCCCN2CCOCC2)ccc2c3n(c(=NC(=O)c4cnc(N)nc4)nc12)CCN3,–,1.02 µM (active),–
CC1(C)CCC(c2ccc(Cl)cc2)=C(CN2CCN(c3ccc(C(=O)NS(=O)(=O)c4ccc(N[C@H](CCN5CCOCC5)CSc5ccccc5)c(S(=O)(=O)C(F)(F)F)c4)cc3)CC2)C1,–,8.27 µM (active),–
CC(=O)OCC(=O)[C@@]1(O)[C@H](C)C[C@H]2[C@@H]3C=C(C)C4=Cc5c(cnn5-c5ccccc5)C[C@]4(C)[C@@H]3[C@@H](O)C[C@@]21C,–,13.1 µM (active),–
CC(C)C[C@H](NC(=O)CNC(=O)c1cc(Cl)ccc1Cl)B(O)O,–,0.465 µM (active),–
CNC(=O)c1ccc(N2C(=S)N(c3cnc(C#N)c(C(F)(F)F)c3)C(=O)C23CCC3)cc1F,–,–,inactive
CC1(C)OC2=C(C(=O)c3ccccc3C2=O)[C@H](NCc2ccccc2)[C@H]1O,–,2.93 µM (active),–
O=C(C=Cc1cccnc1)NCCCCC1CCN(C(=O)c2ccccc2)CC1,19.7% (inactive),–,–
COc1ccc(C=Cc2cc(OC)c(OC)c(OC)c2)cc1O,–,0.0185 µM (active),–
Cc1cn(-c2cc(NC(=O)c3ccc(C)c(Nc4nccc(-c5cccnc5)n4)c3)cc(C(F)(F)F)c2)cn1,–,20.8 µM (active),–
CC(C)(C)NC(=O)[C@H]1CN(Cc2cccnc2)CCN1C[C@@H](O)C[C@@H](Cc1ccccc1)C(=O)N[C@H]1c2ccccc2C[C@H]1O,-19% (inactive),–,–
O=C(Nc1ncc(-c2cc(C(F)F)nn2-c2c(Cl)cccc2Cl)s1)C1CC1,–,0.293 µM (active),–
CC(C)(C)OC(=O)Nc1ccc(-c2cc(C(=O)NCCCCCCC(=O)NO)no2)cc1,–,2.33 µM (active),–
CCN1CCN(Cc2ccc(-c3cc4c(N[C@H](C)c5ccccc5)ncnc4[nH]3)cc2)CC1,–,0.479 µM (active),–
CC(C)(C)c1cc(NC(=O)Nc2ccc(-c3cn4c(n3)sc3cc(OCCN5CCOCC5)ccc34)cc2)no1,–,0.585 µM (active),–
CC(C)c1nn(-c2c(Cl)cccc2Cl)c2nc(Cc3ccc(OCCO)cc3)[nH]c(=O)c12,–,0.131 µM (active),–
CN[C@H]1CCc2cc(OC)c(OC)c(OC)c2-c2ccc(OC)c(=O)cc21,–,0.104 µM (active),–
COc1cc2c(NC3CCN(C(C)C)CC3)nc(C3CCCCC3)nc2cc1OCCCN1CCCC1,–,18.5 µM (active),–

Compound,"activity change, negative = cytotoxicity",Potency,outcome
CC=C1NC(=O)[C@H]2CSSCCC=C[C@H](CC(=O)N[C@H](C(C)C)C(=O)N2)OC(=O)[C@H](C(C)C)NC1=O,–,–,inactive
Cc1nc2cnc3ccc(C#Cc4cccnc4)cc3c2n1-c1ccc(C(C)(C)C#N)cc1,–,2.69 µM (active),–
COC(=O)Nc1nc2ccc(C(=O)c3ccc(F)cc3)cc2[nH]1,–,1.31 µM (active),–
COc1cc2c(Oc3ccc(NC(=O)C4(C(=O)Nc5ccc(F)cc5)CC4)cc3F)ccnc2cc1OCCCN1CCOCC1,–,2.33 µM (active),–
CC[C@@]1(O)C(=O)OCc2c1cc1n(c2=O)Cc2cc3cc(O)ccc3nc2-1,–,0.0465 µM (active),–
Nc1ccccc1NC(=O)c1ccc(CNC(=O)OCc2cccnc2)cc1,–,13.5 µM (active),–
O=C(NC1CCNCC1)c1[nH]ncc1NC(=O)c1c(Cl)cccc1Cl,–,0.414 µM (active),–
C[C@@H](Oc1cc(-n2cnc3ccc(CN4CCN(C)CC4)cc32)sc1C(N)=O)c1ccccc1C(F)(F)F,–,0.117 µM (active),–
CN1CCN(c2cc(C(=O)Nc3ccc4c(c3)-c3c(c(C(N)=O)nn3-c3ccc(F)cc3)CC4)c(Cl)cn2)CC1,–,14.7 µM (active),–
COC(=O)Nc1ccc(-c2nc(N3CCOCC3)c3cnn(C4CCN(Cc5cccnc5)CC4)c3n2)cc1,–,1.31 µM (active),–
COc1ccc(-c2cc3c(C)nc(N)nc3n(C3CCC(OCCO)CC3)c2=O)cn1 (stereo not given),–,1.17 µM (active),–
Cc1ccc2nc(NC(=O)CSc3nc4c(c(=O)n3-c3ccccc3)SCC4)sc2c1,–,1.04 µM (active),–
NCC(=O)Nc1ccc(-n2nc(C(F)(F)F)cc2-c2ccc3c(ccc4ccccc43)c2)cc1,–,11.7 µM (active),–
CCn1nnc2c(N3CCOCC3)nc(-c3ccc(NC(=O)Nc4ccc(C(=O)N5CCN(C)CC5)cc4)cc3)nc21,–,0.585 µM (active),–
CS(=O)(=O)N1CCN(Cc2cc3nc(-c4cccc5[nH]ncc45)nc(N4CCOCC4)c3s2)CC1,–,3.39 µM (active),–
Cc1c(CN2CCN(S(C)(=O)=O)CC2)sc2c(N3CCOCC3)nc(-c3cnc(N)nc3)nc12,–,1.85 µM (active),–
CC[C@H]1CN2CCc3cc(OC)c(OC)cc3[C@H]2C[C@@H]1C[C@@H]1NCCc2cc(OC)c(OC)cc21,–,0.657 µM (active),–
COc1cccc2c(NCc3ccccc3)nc(-n3c(N)nc4ccccc43)nc12,–,7.37 µM (active),–
COc1cc2c(Oc3ccc(-c4cnc(Nc5ccc(F)cc5)n(C)c4=O)cc3F)ccnc2cc1OCCCN1CCOCC1,–,4.14 µM (active),–
COc1cccc2nc(-c3cccs3)nc(NN3C(=O)C=C(C)C3=O)c12,–,5.22 µM (active),–
